Key:
Test in all cases: log2 ratio of Biotin-Ahx-Ub-VS probe labelling (fragment/DMSO); higher = less target engagement (more negative = stronger competition), active = hit call of the paper (q ≤ 0.05, log2 ratio ≤ -1)
Settings in all cases: compound concentration: 200 uM; treatment time: 3 h
USP9X = USP9X (UniProt Q93008)
How it was run: (§1)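 Labelled DUBs from HEK293T lysate were NeutrAvidin-enriched, digested with LysC and trypsin, and run by diaPASEF LC-MS/MS. Before that, each 495 µg sample in Tris/CHAPS/IGEPAL buffer with protease inhibitors was treated in triplicate with fragment at 200 µM or vehicle for 3 h, then with Biotin-Ahx-Ub-VS at 0.5 µM final for 1 h. Values are average log2 ratios of fragment over vehicle by unpaired t-test, based on global-median-normalised Spectronaut label-free quantities from proteins with ≥2 unique peptides.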

UniProt O00487 = molecular target: UniProt O00487
Sequence of UniProt O00487 (O00487 whole entry): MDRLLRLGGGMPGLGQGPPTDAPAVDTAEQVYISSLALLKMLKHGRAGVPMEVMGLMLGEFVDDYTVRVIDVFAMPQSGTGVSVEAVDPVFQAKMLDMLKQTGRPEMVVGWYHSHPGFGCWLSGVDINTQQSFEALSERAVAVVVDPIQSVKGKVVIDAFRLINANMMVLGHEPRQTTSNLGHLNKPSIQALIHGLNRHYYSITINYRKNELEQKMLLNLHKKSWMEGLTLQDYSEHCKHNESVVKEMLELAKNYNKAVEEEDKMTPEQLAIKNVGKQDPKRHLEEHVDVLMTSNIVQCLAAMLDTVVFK
How it was run: as §1

UniProt O00507 = molecular target: UniProt O00507
Sequence of UniProt O00507 (O00507 whole entry): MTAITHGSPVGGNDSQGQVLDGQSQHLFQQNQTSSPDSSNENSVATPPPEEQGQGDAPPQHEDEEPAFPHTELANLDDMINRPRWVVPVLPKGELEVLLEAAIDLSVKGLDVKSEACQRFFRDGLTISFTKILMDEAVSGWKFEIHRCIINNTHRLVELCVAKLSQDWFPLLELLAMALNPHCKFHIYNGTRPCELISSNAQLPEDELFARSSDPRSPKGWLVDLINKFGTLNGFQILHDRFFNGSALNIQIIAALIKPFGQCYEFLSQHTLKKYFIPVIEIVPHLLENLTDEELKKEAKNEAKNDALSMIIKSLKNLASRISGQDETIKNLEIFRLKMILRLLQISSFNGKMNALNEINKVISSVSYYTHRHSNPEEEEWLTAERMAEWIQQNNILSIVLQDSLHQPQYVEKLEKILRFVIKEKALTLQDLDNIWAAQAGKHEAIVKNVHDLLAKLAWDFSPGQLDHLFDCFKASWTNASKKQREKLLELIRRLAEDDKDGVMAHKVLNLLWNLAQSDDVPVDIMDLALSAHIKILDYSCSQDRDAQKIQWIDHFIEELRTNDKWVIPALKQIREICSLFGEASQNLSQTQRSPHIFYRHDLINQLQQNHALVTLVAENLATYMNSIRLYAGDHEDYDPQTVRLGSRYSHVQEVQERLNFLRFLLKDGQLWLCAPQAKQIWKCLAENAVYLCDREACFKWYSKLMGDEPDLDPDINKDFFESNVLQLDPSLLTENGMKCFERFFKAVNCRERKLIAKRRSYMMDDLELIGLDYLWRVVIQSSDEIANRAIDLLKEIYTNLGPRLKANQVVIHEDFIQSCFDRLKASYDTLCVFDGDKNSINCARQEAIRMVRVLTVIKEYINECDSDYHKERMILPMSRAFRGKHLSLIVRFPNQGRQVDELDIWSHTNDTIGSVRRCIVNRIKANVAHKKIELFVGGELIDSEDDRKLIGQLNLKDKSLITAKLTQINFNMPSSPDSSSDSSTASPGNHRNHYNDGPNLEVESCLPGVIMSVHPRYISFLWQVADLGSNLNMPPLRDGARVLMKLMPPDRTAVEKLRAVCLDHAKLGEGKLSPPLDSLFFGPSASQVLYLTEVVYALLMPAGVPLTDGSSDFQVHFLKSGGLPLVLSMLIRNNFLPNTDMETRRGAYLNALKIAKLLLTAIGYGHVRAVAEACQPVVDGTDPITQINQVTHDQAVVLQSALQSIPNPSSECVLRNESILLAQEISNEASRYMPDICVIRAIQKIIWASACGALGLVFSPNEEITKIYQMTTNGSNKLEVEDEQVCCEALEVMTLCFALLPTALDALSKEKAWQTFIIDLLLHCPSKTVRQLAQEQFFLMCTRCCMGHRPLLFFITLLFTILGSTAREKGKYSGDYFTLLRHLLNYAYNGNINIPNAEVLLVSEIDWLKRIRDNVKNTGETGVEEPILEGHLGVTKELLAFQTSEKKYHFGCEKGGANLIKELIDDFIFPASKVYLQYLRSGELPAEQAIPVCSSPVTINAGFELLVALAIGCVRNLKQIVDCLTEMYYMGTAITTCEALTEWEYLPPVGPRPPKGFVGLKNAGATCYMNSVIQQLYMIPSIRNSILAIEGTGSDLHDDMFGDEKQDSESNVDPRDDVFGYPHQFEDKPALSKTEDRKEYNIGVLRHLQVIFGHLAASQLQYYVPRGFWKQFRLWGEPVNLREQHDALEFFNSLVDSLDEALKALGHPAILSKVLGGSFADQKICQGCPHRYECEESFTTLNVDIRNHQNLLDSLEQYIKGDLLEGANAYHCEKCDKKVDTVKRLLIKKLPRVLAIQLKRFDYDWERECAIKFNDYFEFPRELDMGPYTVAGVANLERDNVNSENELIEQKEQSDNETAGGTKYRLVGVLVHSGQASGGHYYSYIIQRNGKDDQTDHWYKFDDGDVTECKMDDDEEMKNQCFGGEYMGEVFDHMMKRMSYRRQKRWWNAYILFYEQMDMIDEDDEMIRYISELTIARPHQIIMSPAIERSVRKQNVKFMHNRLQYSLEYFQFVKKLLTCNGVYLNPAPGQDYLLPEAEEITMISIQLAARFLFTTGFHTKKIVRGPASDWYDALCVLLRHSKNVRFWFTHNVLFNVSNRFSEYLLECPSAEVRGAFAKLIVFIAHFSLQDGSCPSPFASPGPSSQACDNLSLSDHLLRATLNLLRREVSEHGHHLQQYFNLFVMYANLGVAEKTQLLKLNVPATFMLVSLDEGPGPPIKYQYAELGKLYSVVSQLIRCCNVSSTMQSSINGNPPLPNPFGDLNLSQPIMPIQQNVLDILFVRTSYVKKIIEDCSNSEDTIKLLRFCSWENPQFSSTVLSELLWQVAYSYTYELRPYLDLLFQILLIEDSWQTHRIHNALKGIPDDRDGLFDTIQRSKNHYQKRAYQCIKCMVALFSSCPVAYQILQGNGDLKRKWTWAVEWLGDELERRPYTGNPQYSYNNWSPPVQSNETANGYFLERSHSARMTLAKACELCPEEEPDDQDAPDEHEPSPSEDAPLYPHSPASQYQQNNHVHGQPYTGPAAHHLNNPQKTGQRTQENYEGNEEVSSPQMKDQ
How it was run: as §1

UniProt P51784 = molecular target: UniProt P51784
Sequence of UniProt P51784 (P51784 whole entry): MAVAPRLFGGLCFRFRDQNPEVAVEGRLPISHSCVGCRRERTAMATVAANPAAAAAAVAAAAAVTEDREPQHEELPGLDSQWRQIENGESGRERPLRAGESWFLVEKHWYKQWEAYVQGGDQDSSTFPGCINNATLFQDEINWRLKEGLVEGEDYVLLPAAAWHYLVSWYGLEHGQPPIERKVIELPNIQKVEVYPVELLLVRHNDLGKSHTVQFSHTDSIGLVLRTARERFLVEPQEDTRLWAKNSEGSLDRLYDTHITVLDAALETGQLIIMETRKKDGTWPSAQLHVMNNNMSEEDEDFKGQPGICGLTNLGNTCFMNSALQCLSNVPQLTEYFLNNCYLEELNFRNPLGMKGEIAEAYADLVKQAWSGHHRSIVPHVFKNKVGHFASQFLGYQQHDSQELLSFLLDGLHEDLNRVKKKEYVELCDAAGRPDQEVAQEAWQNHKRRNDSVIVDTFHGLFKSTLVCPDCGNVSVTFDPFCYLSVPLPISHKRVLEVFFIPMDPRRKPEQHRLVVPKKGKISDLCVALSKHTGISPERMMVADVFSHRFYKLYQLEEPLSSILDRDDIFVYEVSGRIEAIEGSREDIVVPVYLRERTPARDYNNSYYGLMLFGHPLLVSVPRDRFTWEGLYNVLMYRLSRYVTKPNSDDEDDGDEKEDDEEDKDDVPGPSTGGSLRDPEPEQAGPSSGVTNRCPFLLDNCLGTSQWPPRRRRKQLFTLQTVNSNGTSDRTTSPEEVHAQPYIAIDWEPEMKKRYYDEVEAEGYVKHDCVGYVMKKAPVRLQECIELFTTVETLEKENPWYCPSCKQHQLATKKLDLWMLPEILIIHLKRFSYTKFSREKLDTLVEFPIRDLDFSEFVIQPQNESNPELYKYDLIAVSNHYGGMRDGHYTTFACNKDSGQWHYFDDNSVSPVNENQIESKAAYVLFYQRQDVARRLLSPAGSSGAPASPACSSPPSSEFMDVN
How it was run: as §1

UniProt Q5T2D3 = molecular target: T1, UniProt Q5T2D3
T1 sequence (whole entry): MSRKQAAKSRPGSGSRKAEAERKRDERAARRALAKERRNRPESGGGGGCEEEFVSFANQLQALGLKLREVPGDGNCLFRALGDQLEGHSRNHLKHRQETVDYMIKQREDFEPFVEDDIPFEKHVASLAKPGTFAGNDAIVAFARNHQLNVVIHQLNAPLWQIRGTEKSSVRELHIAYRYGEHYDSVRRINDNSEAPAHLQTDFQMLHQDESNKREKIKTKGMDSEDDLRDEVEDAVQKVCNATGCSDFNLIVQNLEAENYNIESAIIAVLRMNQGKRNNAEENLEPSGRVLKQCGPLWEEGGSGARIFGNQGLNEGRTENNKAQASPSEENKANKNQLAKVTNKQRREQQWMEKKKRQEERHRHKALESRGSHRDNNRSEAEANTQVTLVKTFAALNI
How it was run: as §1

UniProt Q8TE49 = molecular target: T2, UniProt Q8TE49
T2 sequence (whole entry): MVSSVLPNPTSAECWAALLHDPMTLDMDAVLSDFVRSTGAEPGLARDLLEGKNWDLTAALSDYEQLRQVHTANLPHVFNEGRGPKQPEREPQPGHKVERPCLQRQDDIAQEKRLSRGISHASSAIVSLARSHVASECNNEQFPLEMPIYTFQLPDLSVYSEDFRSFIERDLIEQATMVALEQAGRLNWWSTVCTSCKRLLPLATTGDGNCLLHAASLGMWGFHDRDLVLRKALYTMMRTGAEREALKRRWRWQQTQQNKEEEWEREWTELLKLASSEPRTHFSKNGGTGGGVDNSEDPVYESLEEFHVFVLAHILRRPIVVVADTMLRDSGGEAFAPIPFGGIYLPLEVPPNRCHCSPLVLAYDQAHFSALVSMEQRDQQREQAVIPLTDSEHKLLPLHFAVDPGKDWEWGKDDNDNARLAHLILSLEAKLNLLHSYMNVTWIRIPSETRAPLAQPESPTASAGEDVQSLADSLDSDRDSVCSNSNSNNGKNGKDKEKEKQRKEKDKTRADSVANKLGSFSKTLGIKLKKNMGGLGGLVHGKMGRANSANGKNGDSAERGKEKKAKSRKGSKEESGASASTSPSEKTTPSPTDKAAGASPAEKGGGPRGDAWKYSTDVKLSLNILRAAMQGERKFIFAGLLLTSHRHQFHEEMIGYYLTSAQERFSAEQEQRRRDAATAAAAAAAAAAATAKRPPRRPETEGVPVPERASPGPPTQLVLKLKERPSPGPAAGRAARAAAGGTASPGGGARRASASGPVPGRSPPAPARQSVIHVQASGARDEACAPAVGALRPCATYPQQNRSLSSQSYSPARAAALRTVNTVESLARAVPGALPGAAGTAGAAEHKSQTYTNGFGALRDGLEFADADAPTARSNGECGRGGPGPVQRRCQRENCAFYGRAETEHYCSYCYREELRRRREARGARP
How it was run: as §1

UniProt Q9P2H5 = molecular target: T3, UniProt Q9P2H5
T3 sequence (whole entry): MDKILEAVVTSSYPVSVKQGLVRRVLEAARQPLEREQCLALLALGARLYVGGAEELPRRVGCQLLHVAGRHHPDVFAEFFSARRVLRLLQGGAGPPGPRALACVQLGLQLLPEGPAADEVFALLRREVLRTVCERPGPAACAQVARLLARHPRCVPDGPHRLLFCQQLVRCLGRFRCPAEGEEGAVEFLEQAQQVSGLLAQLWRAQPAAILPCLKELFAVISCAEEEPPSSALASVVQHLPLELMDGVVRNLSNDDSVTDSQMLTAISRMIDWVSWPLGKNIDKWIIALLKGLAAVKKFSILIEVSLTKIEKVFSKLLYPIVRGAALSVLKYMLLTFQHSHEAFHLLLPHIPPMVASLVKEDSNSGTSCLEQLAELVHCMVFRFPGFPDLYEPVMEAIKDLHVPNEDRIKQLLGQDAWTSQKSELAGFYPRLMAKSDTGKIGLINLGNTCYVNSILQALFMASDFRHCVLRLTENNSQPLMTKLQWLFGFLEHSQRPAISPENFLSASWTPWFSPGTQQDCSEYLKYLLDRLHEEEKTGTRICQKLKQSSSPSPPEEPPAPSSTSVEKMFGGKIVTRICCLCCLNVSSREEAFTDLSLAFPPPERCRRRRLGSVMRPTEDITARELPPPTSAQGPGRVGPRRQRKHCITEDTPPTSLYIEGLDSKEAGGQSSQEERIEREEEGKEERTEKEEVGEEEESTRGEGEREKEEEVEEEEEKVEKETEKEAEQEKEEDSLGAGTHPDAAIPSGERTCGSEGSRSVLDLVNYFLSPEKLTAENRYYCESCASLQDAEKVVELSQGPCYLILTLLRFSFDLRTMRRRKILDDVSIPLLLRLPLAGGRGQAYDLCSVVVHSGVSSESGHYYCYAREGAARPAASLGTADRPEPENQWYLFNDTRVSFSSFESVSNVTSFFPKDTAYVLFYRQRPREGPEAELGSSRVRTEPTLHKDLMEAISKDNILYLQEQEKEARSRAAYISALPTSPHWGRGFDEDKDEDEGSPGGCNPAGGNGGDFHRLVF
How it was run: as §1

UniProt Q9UGI0 = molecular target: T4, UniProt Q9UGI0
T4 sequence (whole entry): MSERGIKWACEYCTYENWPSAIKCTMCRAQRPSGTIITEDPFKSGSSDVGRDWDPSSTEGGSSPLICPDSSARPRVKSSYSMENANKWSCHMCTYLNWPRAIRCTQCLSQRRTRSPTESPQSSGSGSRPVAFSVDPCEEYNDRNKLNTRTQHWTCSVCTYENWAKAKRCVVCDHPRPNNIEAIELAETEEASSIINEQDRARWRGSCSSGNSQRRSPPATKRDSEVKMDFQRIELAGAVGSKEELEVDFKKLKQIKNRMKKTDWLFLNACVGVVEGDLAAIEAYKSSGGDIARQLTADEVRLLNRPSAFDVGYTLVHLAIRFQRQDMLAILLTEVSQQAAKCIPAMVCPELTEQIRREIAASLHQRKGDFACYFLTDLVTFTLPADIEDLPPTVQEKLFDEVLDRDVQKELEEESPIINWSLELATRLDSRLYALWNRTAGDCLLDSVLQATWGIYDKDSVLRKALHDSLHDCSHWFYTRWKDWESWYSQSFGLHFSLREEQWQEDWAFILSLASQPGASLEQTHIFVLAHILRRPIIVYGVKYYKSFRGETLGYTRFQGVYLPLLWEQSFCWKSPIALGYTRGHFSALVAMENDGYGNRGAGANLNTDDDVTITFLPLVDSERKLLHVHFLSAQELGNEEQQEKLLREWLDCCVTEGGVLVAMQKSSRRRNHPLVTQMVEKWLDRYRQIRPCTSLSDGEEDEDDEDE
How it was run: as §1

YOD1 = molecular target: T5, YOD1 (UniProt Q5VVQ6)
T5 sequence (whole entry): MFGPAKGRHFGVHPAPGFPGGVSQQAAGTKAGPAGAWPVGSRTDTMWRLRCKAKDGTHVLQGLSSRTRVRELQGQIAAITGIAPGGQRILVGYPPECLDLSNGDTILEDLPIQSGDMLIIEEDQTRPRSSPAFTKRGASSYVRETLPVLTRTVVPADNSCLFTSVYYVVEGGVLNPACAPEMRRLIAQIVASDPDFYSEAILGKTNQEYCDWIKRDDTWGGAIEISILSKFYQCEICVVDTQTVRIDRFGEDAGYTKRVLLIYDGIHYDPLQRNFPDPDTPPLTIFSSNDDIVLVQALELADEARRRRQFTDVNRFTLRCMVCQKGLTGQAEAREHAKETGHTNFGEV
How it was run: as §1

Measured: log2 ratio of Biotin-Ahx-Ub-VS probe labelling

COc1cc(Cl)c(C)cc1NC(=O)CCl
active: UniProt Q9UGI0 -1.23
inactive: USP9X -0.645 | UniProt O00487 -0.246 | UniProt O00507 -0.429 | UniProt P51784 -0.107 | UniProt Q5T2D3 -0.258 | UniProt Q8TE49 -0.622 | UniProt Q9P2H5 -0.319 | YOD1 -0.11
